SMILES strings stand for the structures. The source made the active and inactive calls.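 How the source made its calls, unless noted: active means hit in primary screen, with calcium signal over 5 SD above buffer well mean in both duplicates; inactive means the rest.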

The test system of the first assay is TRPC4 (mouse), co-expressed with 5HT1a in HEK293. The experiment in a line: enhancement of serotonin-evoked TRPC4 response – cell-based, second counter screen, HEK293 TRPC4/5HT1a, Fluo-4, counter-screen for TRPC4 potentiator project, confirmation (AID 434979;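 active means signal rise over 3 SD above mean of control wells given weak agonist, in both repeats and first screen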). As to conditions: Fluo-4 calcium flux, at 10 µM, serotonin added at its EC20 dose; hits give high values.
`COC(=O)c1ccccc1NC(=O)c1cnn2cccnc12`: the potentiation is 40.2% (active).
For `Cc1cc(Cl)ccc1OC(C)C(=O)Nc1ccccc1N1CCOCC1` (stereo not drawn), the outcome was inactive.
Same read-out and setting: to `CC(C(=O)c1ccc(Br)cc1)[n+]1cccc(NC(=O)c2ccccc2)c1` (stereo not drawn) belongs “inactive”; to `Cn1c(SCCOc2ccccc2F)nc2ccccc2c1=O`, “inactive”.
The same measure, in the same setting: for `O=C(CN1CCCN(S(=O)(=O)c2ccc(F)cc2)CC1)Nc1ccccc1Br` the value was “inactive”.
The same measure, in the same setting: for `Cc1c(CCOC(=O)c2ccccc2)sc[n+]1CC(=O)c1ccc(Br)cc1` the value was “inactive”.
`Cc1c(N2C(=O)/C(=C/c3ccccc3)SC2=S)c(=O)n(-c2ccccc2)n1C`: the result was inactive.
For `CCOC(=O)Cc1csc(NC(=O)NC2(C(F)(F)F)Oc3cc(Cl)c(Cl)cc3O2)n1`, the result was inactive.
For the molecule `CCCn1nc(C(=O)NC2CCCc3ccccc32)c2ccccc2c1=O` (stereo not drawn), the potentiation was 19.5% (active).
The same measure, in the same setting: for `CCOC(=O)c1c(C)n(-c2ccc(C)cc2)c2ccc(OCC(O)CNCC3CCCO3)cc12` (stereo not drawn) the value was 24.6% (active); for `O=C(NCCCN1CCN(CCCNC(=O)c2cccc(Cl)c2)CC1)c1cccc(Cl)c1`, 11.3% (active).
`COC(=O)[C@@]12CCCCN1[C@H](c1ccc(-c3ccc(C(C)=O)cc3)cc1)[C@@H]1C(=O)N(C)C(=O)[C@@H]12`: the outcome was inactive.
Still for that read-out and setting: to `Cc1ccc(CNC(=O)CSc2nc(=O)n3ccccc3n2)cc1` belongs “inactive”.
With `CCCCCCc1cc2cc(-c3nnc(-c4ccccc4O)o3)c(=O)oc2cc1O`, the potentiation is 35.3% (active).
Same read-out and setting: to `CCCCN(C)CCNC(=O)C1CCCN(S(=O)(=O)c2cccc3nsnc23)C1` (stereo not drawn) belongs 7.12% (active).
As to `Cc1cccc(NC(=O)CNC(=O)CN2C(=O)NC3(CCCCC3C)C2=O)c1C` (stereo not drawn), the outcome was inactive.
Consider `CC(C)c1ccc(OCc2ccc(C(=O)N3CCCC3)o2)cc1`, for which the outcome was inactive.
Still for that read-out and setting: to `COc1ccc(-n2cc(CNCc3cnc4ccccn34)c(-c3cccc(F)c3)n2)cc1` belongs “inactive”.
Same read-out and setting: to `COc1ccc(CCN2C(=S)N(C)C(=O)C2CC(=O)Nc2ccc(F)cc2)cc1` (stereo not drawn) belongs “inactive”.
On to `CCOC(=O)C1=NNC(C(=O)c2ccc(Cl)cc2)C1c1ccc(OC)cc1` (stereo not drawn), for which the potentiation is 8.48% (active).
With `Cc1ccc(C(C)C)c(OCCCCN2CCNCC2)c1`, the potentiation is 23.8% (active).
With `CCOC(=O)CSc1nc2ccccc2c(=O)n1C1CCCC1`, the outcome was inactive.
Consider `Clc1ccc(Cl)c(OCCCCN2CCNCC2)c1`, for which the potentiation was 6.61% (active).
Regarding `COc1ccc(-c2cc(C(=O)N3CC(C)CC(C)C3)c3ccccc3n2)cc1` (stereo not drawn), the result was inactive.
As for `Cn1c(N2CCC(C(N)=O)CC2)nc2c1c(=O)n(Cc1ccc(Br)cc1)c(=O)n2C`, the result was inactive.
As to `OC1(c2ccc(Cl)cc2)CN(c2ccccc2)C2=[N+]1CCS2` (stereo not drawn), the outcome was inactive.
Regarding `CCN(CCCNC(=O)CCCOc1cc(=O)n(C)c2ccccc12)Cc1ccccc1`, the potentiation is 16.1% (active).
Regarding `O=C(NN/C(=N/S(=O)(=O)c1ccc(Cl)cc1)c1ccccc1)c1cccc(Cl)c1`, the outcome was inactive.
The same measure, in the same setting: to `CCn1c2ccc(F)cc2c2nnc(NN)nc21` belongs “inactive”.
Take `CCN(CC)CCOCCOc1ccc(Cl)c2ccccc12`: the potentiation was 11% (active).
Same read-out and setting: for `O=C(NCCCN1CCCC1=O)c1ccc(CNS(=O)(=O)c2ccc(F)cc2)cc1` the value was 14.7% (active).
Take `Cc1noc(C)c1COC(=O)[C@@H](NC(=O)c1ccccc1Cl)C(C)C`: the result was inactive.
On to `C/C=C/Cn1c(SCCCc2ccccc2)nc2c1c(=O)[nH]c(=O)n2C`, for which the potentiation is 88.5% (active).
On to `O=[N+]([O-])c1ccc2c(c1)C=C1CCCCC1(N1CCCC1)O2` (stereo not drawn), for which the outcome was inactive.
Still for that read-out and setting: for `COc1ccc(CCn2c(=S)[nH]c3cc(C(=O)N4CCOCC4)ccc3c2=O)cc1OC` the value was “inactive”.
As for `CN(C)CCCCOc1cccc(Br)c1`, the potentiation was 20% (active).
On the same count and under the same terms, for `CC1=CC(=O)C(C(C)C)=C/C1=N/OS(=O)(=O)c1ccccc1` the value was 64.1% (active); for `O=C1CC(NS(=O)(=O)c2cccs2)CN1c1ccccc1` (stereo not drawn), 29.8% (active).
For `OCCNCc1cc(Br)ccc1OCc1ccccc1`, the result was inactive.

Test system in the next assay: not listed separately
The experiment in a line: nonspecific calcium rise without TRPC4 – cell-based, HEK293 mu-opioid receptor line, counter-screen for TRPC4 activator project, confirmation (AID 449723).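 Further: counter screen cells carry the mu-opioid receptor alone and lack TRPC4.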 As to conditions: HEK293 mu-opioid cells, Fluo-4 calcium fluorescence, at 10 µM; hits give high values.
Turning to `COC(=O)c1ccccc1NC(=O)c1cnn2cccnc12`, the outcome was inactive.
Same read-out and setting: for `Cc1cc(Cl)ccc1OC(C)C(=O)Nc1ccccc1N1CCOCC1` (stereo not drawn) the value was “inactive”.
The same measure, in the same setting: for `CC(C(=O)c1ccc(Br)cc1)[n+]1cccc(NC(=O)c2ccccc2)c1` (stereo not drawn) the value was “inactive”.
Same read-out and setting: for `Cn1c(SCCOc2ccccc2F)nc2ccccc2c1=O` the value was “inactive”.
On to `O=C(CN1CCCN(S(=O)(=O)c2ccc(F)cc2)CC1)Nc1ccccc1Br`, for which the result was inactive.
Take `Cc1c(CCOC(=O)c2ccccc2)sc[n+]1CC(=O)c1ccc(Br)cc1`: the outcome was inactive.
The same measure, in the same setting: for `Cc1c(N2C(=O)/C(=C/c3ccccc3)SC2=S)c(=O)n(-c2ccccc2)n1C` the value was “inactive”; for `CCOC(=O)Cc1csc(NC(=O)NC2(C(F)(F)F)Oc3cc(Cl)c(Cl)cc3O2)n1`, “inactive”; for `CCCn1nc(C(=O)NC2CCCc3ccccc32)c2ccccc2c1=O` (stereo not drawn), “inactive”.
On the same count and under the same terms, for `CCOC(=O)c1c(C)n(-c2ccc(C)cc2)c2ccc(OCC(O)CNCC3CCCO3)cc12` (stereo not drawn) the value was “inactive”; for `O=C(NCCCN1CCN(CCCNC(=O)c2cccc(Cl)c2)CC1)c1cccc(Cl)c1`, “inactive”; for `COC(=O)[C@@]12CCCCN1[C@H](c1ccc(-c3ccc(C(C)=O)cc3)cc1)[C@@H]1C(=O)N(C)C(=O)[C@@H]12`, “inactive”.
The same measure, in the same setting: for `Cc1ccc(CNC(=O)CSc2nc(=O)n3ccccc3n2)cc1` the value was “inactive”.
As to `CCCCCCc1cc2cc(-c3nnc(-c4ccccc4O)o3)c(=O)oc2cc1O`, the result was inactive.
The same measure, in the same setting: to `CCCCN(C)CCNC(=O)C1CCCN(S(=O)(=O)c2cccc3nsnc23)C1` (stereo not drawn) belongs “inactive”.
Still for that read-out and setting: for `Cc1cccc(NC(=O)CNC(=O)CN2C(=O)NC3(CCCCC3C)C2=O)c1C` (stereo not drawn) the value was “inactive”.
For the molecule `CC(C)c1ccc(OCc2ccc(C(=O)N3CCCC3)o2)cc1`, the result was inactive.
Still for that read-out and setting: to `COc1ccc(-n2cc(CNCc3cnc4ccccn34)c(-c3cccc(F)c3)n2)cc1` belongs “inactive”; to `COc1ccc(CCN2C(=S)N(C)C(=O)C2CC(=O)Nc2ccc(F)cc2)cc1` (stereo not drawn), “inactive”; to `CCOC(=O)C1=NNC(C(=O)c2ccc(Cl)cc2)C1c1ccc(OC)cc1` (stereo not drawn), “inactive”.
Same read-out and setting: to `Cc1ccc(C(C)C)c(OCCCCN2CCNCC2)c1` belongs “inactive”.
On the same count and under the same terms, to `CCOC(=O)CSc1nc2ccccc2c(=O)n1C1CCCC1` belongs “inactive”; to `Clc1ccc(Cl)c(OCCCCN2CCNCC2)c1`, “inactive”; to `COc1ccc(-c2cc(C(=O)N3CC(C)CC(C)C3)c3ccccc3n2)cc1` (stereo not drawn), “inactive”.
As for `Cn1c(N2CCC(C(N)=O)CC2)nc2c1c(=O)n(Cc1ccc(Br)cc1)c(=O)n2C`, the outcome was inactive.
On the same count and under the same terms, to `OC1(c2ccc(Cl)cc2)CN(c2ccccc2)C2=[N+]1CCS2` (stereo not drawn) belongs “inactive”; to `CCN(CCCNC(=O)CCCOc1cc(=O)n(C)c2ccccc12)Cc1ccccc1`, “inactive”.
Same read-out and setting: to `O=C(NN/C(=N/S(=O)(=O)c1ccc(Cl)cc1)c1ccccc1)c1cccc(Cl)c1` belongs “inactive”.
On the same count and under the same terms, for `CCn1c2ccc(F)cc2c2nnc(NN)nc21` the value was “inactive”; for `CCN(CC)CCOCCOc1ccc(Cl)c2ccccc12`, “inactive”; for `O=C(NCCCN1CCCC1=O)c1ccc(CNS(=O)(=O)c2ccc(F)cc2)cc1`, “inactive”.
Regarding `Cc1noc(C)c1COC(=O)[C@@H](NC(=O)c1ccccc1Cl)C(C)C`, the result was inactive.
Same read-out and setting: to `C/C=C/Cn1c(SCCCc2ccccc2)nc2c1c(=O)[nH]c(=O)n2C` belongs “inactive”; to `O=[N+]([O-])c1ccc2c(c1)C=C1CCCCC1(N1CCCC1)O2` (stereo not drawn), “inactive”.
The same measure, in the same setting: to `COc1ccc(CCn2c(=S)[nH]c3cc(C(=O)N4CCOCC4)ccc3c2=O)cc1OC` belongs “inactive”; to `CN(C)CCCCOc1cccc(Br)c1`, “inactive”.
With `CC1=CC(=O)C(C(C)C)=C/C1=N/OS(=O)(=O)c1ccccc1`, the result was inactive.
Same read-out and setting: for `O=C1CC(NS(=O)(=O)c2cccs2)CN1c1ccccc1` (stereo not drawn) the value was “inactive”; for `OCCNCc1cc(Br)ccc1OCc1ccccc1`, “inactive”.

(Values after PubChem BioAssay.)
